The assay deals with Rab7. Nature of the assay: small GTPase nucleotide-binding inhibition, multiplex panel – biochemical, round 1 SAR, Mg buffer, multiplex flow cytometry, selectivity assay for Cdc42 probe extension project, SAR follow-up (AID 588477). Conditions: GST-GTPase beads, Bodipy-GTP binding; series mostly up to 100 µM. (In general: Flow cytometry measures light scatter and fluorescence of single cells or particles in a stream.)

Activity calls are given as the source filed them.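 The calls were made as follows: active = valid curve fit with half-effect dose at most 10 µM and total binding change across doses of 30 points or more; inactive = the rest.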

Turning to `O=C(C#Cc1ccccc1)c1cccc([N+](=O)[O-])c1`, the compound was called inactive.

For the compound `COc1ccc(C2CC(c3ccccc3)=NN2c2ccc(S(N)(=O)=O)cc2)cc1` (configuration not stated), the call was inactive.

These data come from PubChem BioAssay AID588477 (NMMLSC, 2011).
